{
  "source": "PubChem BioAssay (NCI)",
  "note": "This is part of a sample that, as a whole, favours compounds with a hit. Of some 83,000 tested, about 20% had one in any assay.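 In brief: 96-well plates, 48 h treatment, single concentration, percent growth endpoint.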 Activity calls are given as the source filed them. The calls were made as follows: active = growth percent below 10; inactive = the rest.",
  "data": [
    {"test_system": "HL-60(TB) leukemia", "experiment": "NCI-60 one-dose screen, 48 h (100 = growth as untreated, 0 = no growth, -100 = all killed)", "conditions": "10 µM unless noted", "values": [
      {"compound": "N#C/C(=C\\C=C\\c1ccc(-c2cc(Cl)ccc2Cl)o1)c1nc2ccccc2s1", "growth": "97.7% (inactive)"},
      {"compound": "COc1ccc2c(c1)oc1c(C)c3c(c(C)c12)C(=O)N(N)C3=O", "growth": "38.3% (inactive)"},
      {"compound": "O=S(=O)(Nc1ccc(-n2cnc3cc(-c4ccc(O)cc4)ccc32)cc1)c1ccccc1", "growth": "79% (inactive)"},
      {"compound": "O=C(Nc1ccc(F)cc1)Nc1ccc(CCO)cc1", "growth": "101% (inactive)"},
      {"compound": "COC(=O)CCc1n(Cc2ccc3ccccc3c2)c2ccccc2[n+]1Cc1ccc2ccccc2c1", "growth": "-49.1% (active)"},
      {"compound": "COC(=O)C1=C(C(=O)ON)C2C=CC1(C(Cc1ccccc1)Nc1ccccc1)O2", "note": "(stereo not given)", "growth": "18.9% (inactive)"},
      {"compound": "CNC(=O)c1[nH]cc(-c2ccccc2)c1-c1cc(OC)c2c(c1OC)OCO2", "growth": "93.3% (inactive)"},
      {"compound": "C=C1C(=O)O[C@H]2[C@H]1CC/C(Cn1cc(Cc3c[nH]c4ccccc34)nn1)=C\\CC[C@@]1(C)O[C@@H]21", "growth": "-49.1% (active)"},
      {"compound": "C=C1CCC2C3(C)COC(c4ccccc4)OC3CCC2(C)C1C/C=C1/C(=O)OCC1OC(C)=O", "note": "(stereo not given)", "growth": "56% (inactive)"},
      {"compound": "CC(C)NS(=O)(=O)/N=C1\\NC(=O)NC1=C(Cl)Cl", "growth": "55.6% (inactive)"},
      {"compound": "COc1ccc(-c2cc(/C=C/C(=O)c3ccc(N)cc3)[nH]n2)cc1OC", "growth": "20.1% (inactive)"},
      {"compound": "CCOC(=O)Nc1ccc2nc(Sc3ccc(Cl)cc3)sc2c1", "growth": "10.1% (inactive)"},
      {"compound": "O=S(=O)(NCCNc1cc(-c2cn(-c3ccccc3)nc2-c2cccc(O)c2)ccn1)c1ccccc1", "growth": "33.9% (inactive)"},
      {"compound": "CNC(=O)c1cc(Oc2ccc3nc(Nc4ccc(Cl)c(C(F)(F)F)c4)ccc3c2)ccn1", "growth": "62.6% (inactive)"},
      {"compound": "COc1cc2c(Oc3ccc4[nH]c(C)cc4c3F)ncnc2cc1OCCCN1CCCC1", "growth": "102% (inactive)"},
      {"compound": "CCO/C=N/C1=C(C#N)C(c2ccc(F)cc2)c2sc3c(F)cccc3c2O1", "note": "(stereo not given)", "growth": "6.35% (active)"},
      {"compound": "CC12O[C@H](C[C@@H](OC(=O)c3ccccc3)[C@H]1O)n1c3ccccc3c3c4c(c5c6ccccc6n2c5c31)C(=O)NC4=O", "growth": "96.9% (inactive)"},
      {"compound": "CCOC(=O)c1c(-c2ccccc2)n2c(=O)cc(C)c3c(O)c(O)cc1c32", "growth": "11.7% (inactive)"},
      {"compound": "Oc1cccc(CNC2CCCCC2)c1", "growth": "107% (inactive)"},
      {"compound": "O=C(COc1ccc(/C=C2\\Oc3ccc4ccccc4c3C2=O)cc1)c1ccc([N+](=O)[O-])cc1", "growth": "75.9% (inactive)"},
      {"compound": "CCNCCNc1cc(-c2ccc(F)cc2)c(C#N)c2nc3ccccc3n12", "growth": "-48.8% (active)"},
      {"compound": "O=C1/C(=C\\c2ccco2)SC(=S)N1CCc1ccc(O)cc1", "growth": "76.3% (inactive)"},
      {"compound": "COc1ccccc1/C=C1\\Oc2cc(OCCN3CCC(Cc4ccccc4)CC3)ccc2C1=O", "growth": "97.1% (inactive)"},
      {"compound": "CCCSC1=NC2C(N(CC)C(=O)N2CC)N1/N=C/C=C/c1ccccc1[N+](=O)[O-]", "note": "(stereo not given)", "growth": "-29.8% (active)"},
      {"compound": "Cc1ccc(NC(=O)c2sc3nc(C)c(C(O)c4ccccc4)cc3c2N)cc1", "note": "(stereo not given)", "growth": "-47.5% (active)"},
      {"compound": "CC(=O)O[C@H]1CC[C@@]2(C)[C@@H](CC[C@@H]3[C@@H]2CC[C@@]2(C)[C@H]3CC[C@]2(O)C(C)=O)C1", "growth": "93.5% (inactive)"},
      {"compound": "Cc1ccc(C)n1-c1ccsc1C(=O)NNC(=O)CCl", "growth": "104% (inactive)"},
      {"compound": "COc1ccc2nc3ccccc3c(NCc3ccc(Cl)cc3)c2c1", "growth": "-64.5% (active)"},
      {"compound": "CCSc1nnc(Nc2ccc(C(C)C)cc2)s1", "growth": "48.8% (inactive)"},
      {"compound": "COc1c(Cl)c2c(c(OC)c1OC)-c1ccc(SC)c(=O)cc1[C@@H](NC(=O)OCC(F)(F)F)CC2", "growth": "-35.4% (active)"},
      {"compound": "COc1cccc(/C=N/N=C(N)N)c1", "growth": "122% (inactive)"},
      {"compound": "O=C1CCC/C=C\\C[C@H]2C=CC(=O)/C2=C/C[C@H](C/C=C\\CC(F)(F)F)O1", "growth": "-16.6% (active)"},
      {"compound": "COc1ccc(/C=C/c2nc3ccccc3c(=O)n2-c2ccc(C#Cc3ccc(C(C)(C)C)cc3)cc2C)c(OC)c1", "growth": "67.4% (inactive)"},
      {"compound": "COc1cc2c(cc1OCCCCN1CCN(CC(=O)Nc3ccc(Cl)cc3C(=O)c3ccccc3Cl)CC1)N=CC1CCCN1C2=O", "note": "(stereo not given)", "growth": "-72.1% (active)"},
      {"compound": "COc1c(OCCCN2CCOCC2)ccc2c3n(c(=NC(=O)c4cnc(N)nc4)nc12)CCN3", "growth": "11.3% (inactive)"},
      {"compound": "O=S(=O)(NCCNc1nccc(-c2c(-c3cccc(F)c3)nc3sccn23)n1)c1ccc(Br)cc1", "growth": "90.5% (inactive)"},
      {"compound": "N#CSCc1cc(Cl)c(CSC#N)cc1Cl", "growth": "22.1% (inactive)"},
      {"compound": "O=C(Nc1ncc([N+](=O)[O-])s1)c1cccc([N+](=O)[O-])c1", "growth": "2.45% (active)"},
      {"compound": "CCN(CC)CCN(CCN(CC)CC)c1ccccc1", "growth": "87.9% (inactive)"},
      {"compound": "CC/C(=C(/c1ccc(O)cc1)c1ccc(OCCN2CCCCCC2)cc1)c1ccc(Cl)cc1", "growth": "53.9% (inactive)"}
    ]}
  ]
}
